Unmarked numbers belong to inactive results. Calls of active or inactive are those of the source.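 The calls were made as follows: active = EC50 at or below 10 µM; inactive = EC50 above 10 µM.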
test: fluorescence interference artefacts, compound only, dose response, artefact control for cardiac thin filament activator project, biochemical, no RTF in test wells (AID 504697); details: compound-only fluorescence in RTF assay buffer with Ca2+ (no RTF in test wells), artifact counterscreen;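 also: emission near 535 nm under roughly 485 nm excitation as for IANBD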

Row | SMILES | EC50
1 | Cc1c(O)c2c3c(cccc3c1O)C(=O)N(c1ccccc1)C2=O | 13.9 µM
2 | Cc1ccc(N2C3=C(C(=O)CC(C)(C)C3)C(c3cn(C)nc3C)C3=C2CC(C)(C)CC3=O)cc1 | 17.1 µM
3 | CCN(CC)C(=S)SCC(=O)c1c(C)[nH]c2ccccc12 | > 71.5 µM
4 | O=C(/C=C/c1nc2ccccc2s1)N1CCCCCC1 | > 71.5 µM
5 | COc1ccc(/C=N/NC(=O)c2cccnc2)cc1CN1CCOCC1 | > 71.5 µM
6 | COc1ccc(/C=C2/SC(c3ccc(C)cc3)=NC2=O)cc1OC | 1.43 µM (active)
7 | COC(=O)c1sc(N2C(=O)C(O)=C(C(=O)c3ccc(C)o3)C2c2ccc(F)cc2)nc1C (stereo unspecified) | > 71.4 µM
8 | CCC(/C=C1\Oc2ccc(OC)cc2N1C)=C\c1sc2ccccc2[n+]1CCCS(=O)(=O)[O-] | 2.92 µM (active)
9 | Cc1ccc(S(=O)(=O)NCCCCCC(=O)Nc2ccccc2C)cc1 | > 71.5 µM
10 | N#C/C(=C\c1c[nH]c2ccccc12)C(=O)Nc1ncc(Cc2ccc(Cl)cc2Cl)s1 | > 71.5 µM
11 | CCOC(=O)/C(=C/C1=CC(=C/N(C)C)/C(=O)O1)C(C)=O | 15.3 µM
12 | O=C(Nc1ccccc1-c1ccccc1)c1ccc(Cl)c([N+](=O)[O-])c1 | > 71.5 µM
13 | Cc1cc(/C=C2\SC(=S)N(Cc3ccco3)C2=O)c(C)n1-c1cccnc1 | 12 µM
14 | CCCN1CCc2c(sc(NC(=S)NC(=O)c3ccccc3)c2C#N)C1 | > 71.5 µM
15 | CC(Oc1ccc(F)cc1)C(=O)Nc1sc2c(c1C(=O)NCc1cccnc1)CCCC2 (stereo unspecified) | > 71.5 µM
16 | O=C1c2ccccc2C(Nc2cccnc2)N1Cc1ccccc1Cl (stereo unspecified) | > 71.5 µM
17 | CCn1nc(-c2ccccc2)c2nc3ccccc3nc21 | 10.3 µM
18 | O=C(CSc1nnc(COc2ccccc2)o1)N1CCN(c2ccccc2)CC1 | > 71.5 µM

Row | SMILES | EC50
19 | O=C(Nc1ccc2c(c1)OCCO2)c1cccc(Cl)c1Cl | > 71.4 µM
20 | O=C(CO/N=C/c1ccccc1OC(F)F)NCc1cccs1 | > 71.5 µM
21 | COc1ccc(N/C=C2\C(=O)CCc3c2oc2cc(Cl)c(O)c(Cl)c32)cc1 | 7.28 µM (active)
22 | COc1ccc(/C=N/NC(=O)c2cc(OC)c(OC)c(OC)c2)cc1CN1CCc2cc(OC)c(OC)cc2C1C (stereo unspecified) | > 71.5 µM
23 | Fc1ccc(-c2[nH]ncc2CN(CC2CCC2)CC2CCCO2)c(F)c1 (stereo unspecified) | > 71.5 µM
24 | Nc1ccc2nc3c(=O)[nH]c(=S)[nH]c3nc2c1 | 2.93 µM (active)
25 | O=C(Nc1nc(-c2nc3ccccc3s2)cs1)C1COc2ccccc2O1 (stereo unspecified) | > 71.5 µM
26 | O=C(c1cnc2ccccc2n1)N1CCN(c2ccc(C(F)(F)F)cn2)CC1 | > 71.4 µM
27 | N=C1c2ccccc2CN1c1ccc(S(=O)(=O)N2CCCCC2)cc1 | > 71.5 µM
28 | N=c1c2c(ncn1Cc1ccco1)Oc1cc(O)ccc1C2c1ccccc1 (stereo unspecified) | > 71.4 µM
29 | O=C(Nc1ccccc1)NC1CS(=O)(=O)CC1O (stereo unspecified) | > 71.5 µM
30 | COc1ccccc1NC(=O)COC(=O)c1cnc(C)cn1 | > 71.5 µM
31 | COC(=O)C1=C(C)NC(=O)/C1=C\N(C)C | > 71.5 µM
32 | CN(C)CCN(C)Cc1c2ccccc2c(CN(C)CCN(C)C)c2ccccc12 | > 71.5 µM
33 | S=C(Nc1cc(Cl)ccc1Oc1ccccc1)N1CCN(c2ccccn2)CC1 | > 71.4 µM
34 | O=C(COC(=O)c1ccc(O)cc1)Nc1ccc2c(c1)OCCO2 | > 71.5 µM
35 | O=c1[nH][nH]c(C(F)(F)F)c1C=NCc1ccccc1Cl | > 71.4 µM
36 | COc1ccc(/C=C2\SC(=S)N(CCCC(=O)Nc3ccccc3C(=O)O)C2=O)cc1OC | 53.3 µM
